Compounds with a hit are over-represented: about 1.4% of the library has one in this group of screens.
IDH1 R132H inh – blocks human mutant IDH1 R132H enzyme; O75874; Potency, µM (top dose mostly 76.6 µM), usual class: inhibitors; hit rate 0.093% among 390,000; IDH1-R132H enzyme, NADPH consumption, diaphorase/resazurin fluorescence; note: nearly all actives have a fitted effect of over 65% in size
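IDH1-R132H (0.5 ug/mL dispensed) in pH 7.5 Tris buffer was preincubated 30 min with compound, then given a substrate mix of 0.016 mM NADPH and 2 mM alpha-KG for 80 min at room temperature; remaining NADPH was read by diaphorase/resazurin fluorescence.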
LDHA inh – blocks human lactate dehydrogenase A; purified LDHA, NADH/diaphorase-resazurin fluorescence; stronger effect = lower value; activity change, % (values are at about 110 or 230 µM); hit rate 0.15% among 480,000; AID 1347041; in the data active = activity change below about -30%; inconclusive = mostly about -25% to -30%
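Remaining NADH was detected by diaphorase (0.133 mg/mL) converting 37 µM resazurin to fluorescent resorufin, read at 0 and 20 minutes. The preceding 5-minute room-temperature reaction used 2 nM LDHA, 0.2 mM sodium pyruvate and 0.06 mM NADH at pH 7.4.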
PKM2 act – increases activity of human pyruvate kinase M2. purified PKM2, Kinase-Glo ATP luminescence, activation; response scale: 0% is enzyme alone, no compound. hit rate 0.34% among 260,000. AID 1631. P14618. Potency, µM (series often up to 57.5 µM), usual class: activators; note: nearly all actives have a fitted effect of over 55% in size
Target sequence (P14618 whole entry, looked up): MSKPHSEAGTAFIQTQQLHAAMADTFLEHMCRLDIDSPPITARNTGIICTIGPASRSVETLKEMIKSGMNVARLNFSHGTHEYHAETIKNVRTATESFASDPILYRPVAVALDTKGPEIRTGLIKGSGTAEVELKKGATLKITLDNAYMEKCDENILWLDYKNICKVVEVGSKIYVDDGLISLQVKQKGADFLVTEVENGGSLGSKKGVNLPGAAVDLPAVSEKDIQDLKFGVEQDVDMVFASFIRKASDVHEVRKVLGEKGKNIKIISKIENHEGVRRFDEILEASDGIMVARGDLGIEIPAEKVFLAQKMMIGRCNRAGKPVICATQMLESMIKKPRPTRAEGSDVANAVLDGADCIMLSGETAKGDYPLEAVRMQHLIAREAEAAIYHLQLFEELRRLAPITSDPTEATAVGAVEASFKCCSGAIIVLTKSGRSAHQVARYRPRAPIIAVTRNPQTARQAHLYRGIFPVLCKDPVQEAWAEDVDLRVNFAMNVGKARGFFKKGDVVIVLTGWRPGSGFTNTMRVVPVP
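ATP formation by purified human PK-M2, quantified via coupled luciferase luminescence after 1 h at room temperature with 0.1 mM ADP and 0.5 mM PEP final.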
TrxR1 substrate – substrates of rat thioredoxin reductase 1; purified TrxR1 substrate turnover, NADPH consumption readout; Potency, µM (top dose mostly 114 µM); hit rate 0.01% among 390,000; AID 588456; O89049; note: nearly all actives have a fitted effect of over 50% in size
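Rat TrxR1, dispensed at 90 nM, was prereduced with 400 uM NADPH (final) for 5 min at ~22 deg C, then incubated with compound 15 min before 400 uM selenite. A first-read NADPH fluorescence drop versus no-compound background flagged substrates.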
rTrxR1 inhibitor – blocks rat thioredoxin reductase 1 | recombinant rTrxR1, NADPH fluorescence consumption, selenite substrate | hit rate 1% among 390,000 | O89049 | Potency, µM (highest dose often 114 µM), usual class: inhibitors | AID 588453; note: nearly all actives have a fitted effect of over 65% in size
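Rat TrxR1 (90 nM in the dispensed reagent) was pre-reduced with 400 uM NADPH for 5 min at room temperature, then incubated with compound for 15 min. After 400 uM selenite was added, NADPH fluorescence (Ex 340/Em 450 nm) was followed for 8 min.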
GLS inhibitor – glutaminase GLS (human) inhibition; O94925; GLS enzymatic activity, qHTS titration; Potency, µM (titrated, usually from 45.5 µM), usual class: inhibitors; hit rate 0.21% among 410,000; AID 624170
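Read-out is an Amplex red fluorescence increase coupled through glutamate oxidase and HRP, measured before and after 30 min room-temperature incubation. hKGA is in 45 mM KH2PO4 (pH 8.2) with 0.02% Tween-20; glutamine added as 1mM solution.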
GLS confirm – glutaminase (human) inhibition, hit confirmation; Potency, µM (doses to about 46.1 µM), usual class: inhibitors; 35 tested, under 10 active; biochemical glutaminase enzyme inhibition assay; shares compounds with GLS inhibitor; calls by dose curve
HRP GOx counter – inhibits HRP glutamate oxidase coupled readout, glutaminase counter-screen; shares compounds with GLS inhibitor; HRP/glutamate oxidase coupled Amplex Red fluorescence counterscreen; activity change, negative = inhibition, % at 46.1 µM; 35 tested, under 10 active; AID 624262
GLS HEK tox – reduces HEK-293 viability in glutaminase inhibitor counter-screen; AID 624264; 35 tested, under 10 active; HEK-293 viability, CellTiter-Glo luminescence, 24 h; shares compounds with GLS inhibitor; activity change, negative = cytotoxicity, % at 46.1 µM
Each line names hits and unclear results; the compound was inactive in the other large screens (follow-up assays come after a bar, where shown). Unless noted, calls come from the whole dose curve; as a rule, active = well fitted curve in the direction sought with a large enough effect; inconclusive = small, poorly fitted or top-dose-only effect, or another doubt; inactive = no such curve, though single readings can be large; an effect the other way counts as inactive or inconclusive.

Cn1c(CC(=O)Nc2ccccc2)nnc1SCC(=O)c1ccc(C#N)cc1	none (no result: IDH1 R132H inh, PKM2 act, TrxR1 substrate, rTrxR1 inhibitor, GLS inhibitor)
CCn1c(SCC(=O)Nc2cccc(NC(C)=O)c2)nnc1-c1ccco1	none
CC(C)CCNc1nc2ccccc2nc1NS(=O)(=O)c1ccc(F)cc1	none (no result: IDH1 R132H inh, PKM2 act, TrxR1 substrate, rTrxR1 inhibitor, GLS inhibitor)
NNC(=O)c1cc2ccccc2cc1NS(=O)(=O)c1ccccc1	GLS inhibitor inconclusive | GLS confirm inactive | HRP GOx counter inactive | GLS HEK tox inactive
COc1ccccc1CNc1nc(NCc2ccccc2OC)n(S(=O)(=O)c2ccccc2)n1	none (no result: IDH1 R132H inh, PKM2 act, TrxR1 substrate, rTrxR1 inhibitor, GLS inhibitor)
COc1ccc(NS(=O)(=O)c2cc(N)ccc2N2CCCC2)cc1	GLS inhibitor inconclusive (no result: PKM2 act) | GLS confirm inactive | HRP GOx counter inconclusive | GLS HEK tox inactive
O=C(CN1CCC(C(=O)c2ccccc2)CC1)NC1CCC(C(F)(F)F)CC1 (stereo not given)	none (no result: IDH1 R132H inh, PKM2 act, TrxR1 substrate, rTrxR1 inhibitor, GLS inhibitor)
Cc1ccc(C)c(S(=O)(=O)Nc2ccc3oc(C)c(C(=O)O)c3c2)c1	GLS inhibitor 13µM | GLS confirm inconclusive | HRP GOx counter inactive | GLS HEK tox inactive
Cc1cccc(/C=C/c2ccc3c([N+](=O)[O-])cccc3n2)c1	none (no result: IDH1 R132H inh, PKM2 act, TrxR1 substrate, rTrxR1 inhibitor, GLS inhibitor)
COc1ccccc1NS(=O)(=O)c1cc(NC(=O)c2cc[n+]([O-])cc2)ccc1N1CCCC1	GLS inhibitor 11µM | GLS confirm inactive | HRP GOx counter inactive | GLS HEK tox inactive
